# Source: PubChem BioAssay
# An excerpt weighted towards active compounds, which were near 2.7% of everything screened.
# CFTR F508del cor: CFTR F508del correction in bronchial cells. CFBE cells, YFP halide quenching; stimulated with forskolin plus potentiator P3; % fluorescence drop versus neutral controls. activity (quench increase), % at 7.58 µM. 350,000 tested, 0.36% active;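 active means mean added fluorescence quench of at least 8% versus neutral control, with both replicates also reaching 8%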;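 further: cells transiently co-express mutant CFTR-F508del with the halide-sensitive YFP; corrector assay measuring rescue of mutant channel to the surface after 24 h compound exposure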
# MPTP inh: blocks calcium-induced mitochondrial swelling; isolated mouse mitochondria, Ca2+ swelling absorbance, 30 min; inhibition, % at 10 µM; 360,000 tested, 1.4% active;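 active means inhibition of 50% or more, scaled per plate between neutral and stimulator controls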;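 further: 0% = DMSO wells given calcium and 100% = 1 mM EGTA wells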
# ATG4B inh: inhibitors of human ATG4B cysteine protease; Q9Y4P1; ATG4B cleavage of LC3-PLA2, NBD-HPC fluorescence, 1 h; inhibition, % at 8.33 µM; 340,000 tested, 0.51% active; AID 504462; in the data active means inhibition above about 40%
# CendR NRP1 mod: modulators of CendR peptide binding to human neuropilin-1; O14786; FAM-RPARPAR peptide binding to NRP-1, fluorescence polarization; inhibition, % at 25 µM; 360,000 tested, 0.85% active; AID 602438;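 active means inhibition or corrected inhibition above about 18%, plus a signal ratio from 0.5 to 1.5, limit read from the data, passing the limit was not always enough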
# Target sequence (O14786 whole entry, looked up): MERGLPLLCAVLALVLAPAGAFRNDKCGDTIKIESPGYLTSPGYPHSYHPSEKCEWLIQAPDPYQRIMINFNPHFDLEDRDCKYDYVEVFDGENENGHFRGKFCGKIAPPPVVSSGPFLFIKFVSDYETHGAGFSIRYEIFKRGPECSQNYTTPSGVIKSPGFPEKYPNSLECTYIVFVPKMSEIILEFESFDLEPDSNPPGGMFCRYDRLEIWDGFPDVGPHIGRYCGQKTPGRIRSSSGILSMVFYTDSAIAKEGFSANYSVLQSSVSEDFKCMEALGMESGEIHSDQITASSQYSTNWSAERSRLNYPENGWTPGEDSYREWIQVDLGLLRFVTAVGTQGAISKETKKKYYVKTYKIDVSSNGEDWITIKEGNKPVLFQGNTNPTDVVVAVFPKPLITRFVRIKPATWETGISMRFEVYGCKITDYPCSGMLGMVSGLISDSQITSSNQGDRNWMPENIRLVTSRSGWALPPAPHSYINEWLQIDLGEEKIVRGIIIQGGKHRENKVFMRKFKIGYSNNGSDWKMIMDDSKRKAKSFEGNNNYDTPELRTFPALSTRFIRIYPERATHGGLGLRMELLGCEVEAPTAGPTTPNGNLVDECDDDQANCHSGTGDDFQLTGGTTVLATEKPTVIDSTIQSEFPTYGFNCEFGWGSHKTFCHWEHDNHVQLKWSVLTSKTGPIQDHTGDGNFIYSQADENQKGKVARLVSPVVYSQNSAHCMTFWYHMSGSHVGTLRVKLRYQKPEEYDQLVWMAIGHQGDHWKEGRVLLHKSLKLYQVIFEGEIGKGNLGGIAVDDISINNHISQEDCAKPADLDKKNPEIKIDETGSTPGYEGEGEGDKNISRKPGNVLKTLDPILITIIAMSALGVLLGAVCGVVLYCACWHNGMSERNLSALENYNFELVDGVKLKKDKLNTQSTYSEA
# SKN-1 block: inhibitors of C. elegans SKN-1; C. elegans VP596 Pgst-4::GFP/RFP ratio, acrylamide-induced, 24 h; 360,000 tested, 0.49% active; inhibition, % at 21.8 µM;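 active means interference check ratio from 0.5 to 1.5 plus GFP to RFP signal ratio inhibition reaching or exceeding a fixed threshold, cut at about 30% in these data, passing the limit was not always enough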
# ATG4B conf: ATG4B (human) inhibition, single-dose confirmed; shares compounds with ATG4B inh; ATG4B protease fluorescent substrate cleavage assay; inhibition, % at 8.33 µM; 320 tested, 92% active; in the data active means inhibition above about 39%
# PLA2 counter: PLA2 (human) inhibition in ATG4B counter-screen | inhibition, % at 8.33 µM | shares compounds with ATG4B inh | AID 588402 | purified PLA2, NBD-C6-HPC fluorescence, 45 min | 1,600 tested, 66% active; in the data active means inhibition above about 50%
# * hit, by the source's call; / = no result given.
SMILES,CFTR F508del cor,MPTP inh,ATG4B inh,CendR NRP1 mod,SKN-1 block,PLA2 counter,others
COc1cc(NC(=O)CNC(=O)Cn2c(C)cc3ccccc3c2=O)cc(OC)c1OC,1,-2,-4,6,3,/,
Oc1ccccc1CN(Cc1ccco1)CC(O)COCc1ccc(Cl)cc1 (stereo not given),/,9,40*,12,6,28,
O=C(O)c1ccccc1NS(=O)(=O)c1ccc(NNC(=S)Nc2ccc(OC(F)F)cc2)c([N+](=O)[O-])c1,-2,-2,51*,26*,1,64*,
CCOP(=O)(OCC)C(NC(=O)Nc1ccc(Cl)cc1)c1ccccc1 (stereo not given),/,2,25,-4,7,/,
O=C(c1ccc2c(=O)n(Cc3ccc4c(c3)OCO4)c(=S)[nH]c2c1)N1CCCCC1,1,8,55*,7,3,8,
NC(=O)c1ccc(C(F)(F)F)n(Cc2cccc(Cl)c2)c1=O,/,-1,45*,5,4,39,ATG4B conf=64*
CN(C)C(CNC(C(=O)Nc1ccc([N+](=O)[O-])cc1Br)c1ccccc1)c1ccccc1 (stereo not given),3,6,-4,-3,-4,/,
O=C(Nc1sc2c(c1C(=O)c1ccccc1)CCCC2)c1cccnc1,/,1,1,-6,2,/,
CCOC(=O)c1c(C)[nH]c(C(=O)COC(=O)COc2ccccc2C=O)c1C,/,1,47*,-8,11,45,ATG4B conf=56*
CCC(=O)N1[C@@H](CO)[C@@H]2c3ccccc3N(C(=O)Nc3ccc(Cl)cc3)C[C@@H]21,1,/,/,/,/,/,
Nc1nc2ncc(C(=O)c3cc(Cl)cc(Cl)c3O)cc2s1,1,-1,8,9,-7,/,
O=C(c1ccncc1)N1C[C@H]2[C@@H](c3ccccc31)[C@@H](CO)N2C(=O)c1ccccn1,-2,/,/,/,/,/,
C[C@@H]1CCCCO[C@H](CN(C)C(=O)NC2CCCCC2)[C@H](C)CN([C@H](C)CO)C(=O)c2cc(NS(=O)(=O)c3ccc(F)cc3)ccc2O1,0,/,/,/,/,/,
S=C(NCc1ccco1)NC1CCCc2ccccc21 (stereo not given),-2,43,63*,-38,-14,48,
COc1ccc(CN2CCN(Cc3ccco3)CC2)cc1OC,1,-1,8,-2,9,/,
O=C(Cc1ccncc1)Nc1ccc2c(c1)[C@@H]1C[C@H](CC(=O)NC3CCCCC3)O[C@H](CO)[C@@H]1O2,3,/,/,/,/,/,
Cc1noc(C)c1S(=O)(=O)Nc1ccc2c(c1)C(=O)N([C@H](C)CO)C[C@H](C)[C@H](CN(C)S(C)(=O)=O)O2,1,/,/,/,/,/,
COc1cccc(-c2cnc3c(c2)C(=O)N([C@H](C)CO)C[C@@H](C)[C@@H](CN(C)C(=O)CN(C)C)O3)c1,1,/,/,/,/,/,
CCOC(=O)C1=C(c2ccccc2)NC(SCC(=O)Nc2cccc(C)c2)=C(C#N)C1c1ccco1 (stereo not given),/,14,48*,-5,-7,55*,
CC(C)c1ccc(NC2CCCN(C(=O)c3cccs3)C2)cc1 (stereo not given),-3,0,76*,7,6,73*,
COc1ccc(CN(C)C[C@H]2OCc3cn(nn3)CCCC(=O)N([C@H](C)CO)C[C@H]2C)cc1,2,/,/,/,/,/,
CNC[C@H]1Oc2ccc(N(C)C)cc2CC(=O)N([C@H](C)CO)C[C@@H]1C,-1,/,/,/,/,/,
NC(=O)c1ccc(N2CCCCCC2)c([N+](=O)[O-])c1,4,2,68*,-9,11,70*,
COc1ccc(C2=CC3=C(Br)C(=O)C(C)(OC(=O)c4cccs4)C(=O)C3=CO2)cc1 (stereo not given),-1,7,83*,-60,4,90*,
O=C(Nc1ccc2c(c1)[C@H]1C[C@H](CC(=O)N3CCCCC3)O[C@H](CO)[C@H]1O2)c1cccnc1,-2,/,/,/,/,/,
SMILES,CFTR F508del cor,MPTP inh,ATG4B inh,CendR NRP1 mod,SKN-1 block,PLA2 counter,others
COc1ccc(CNC(=O)C(c2ccc(C)o2)N(C(=O)c2csnn2)c2ccc(C(C)C)cc2)cc1 (stereo not given),/,-2,43*,-9,14,41,
Cc1ccc(-n2cc(CN3CCC(O)(c4ccccn4)CC3)c(-c3ccc(F)cc3)n2)cc1,1,45,61*,-5,0,52*,
C[C@H]1CN([C@@H](C)CO)C(=O)c2cc(NS(=O)(=O)c3cccs3)ccc2O[C@@H]1CN(C)S(=O)(=O)c1ccccc1,3,/,/,/,/,/,
N#CC1=C(SCC(=O)Nc2nccs2)NC(=O)CC1c1ccccc1 (stereo not given),-2,0,2,-15,4,/,
COc1ccc(S(=O)(=O)Nc2ccc3c(c2)C(=O)N([C@@H](C)CO)C[C@H](C)[C@@H](CN(C)C(=O)NC(C)C)OCCCC[C@@H](C)O3)cc1,1,/,/,/,/,/,
CCOC(=O)c1c(NC(=O)C(C)Sc2nnc(C)c(=O)[nH]2)sc2c1CCCC2 (stereo not given),-1,2,62*,1,3,65*,
Cc1ccccc1CSc1nnnn1-c1ccc(C(N)=O)cc1,-3,1,58*,-10,3,54*,
O=C(CCCn1c(=O)c2cccn2c2cccnc21)NCc1cccc(Br)c1,0,1,0,2,10,/,
CCc1cccc(CC)c1NC(=O)c1cccc(NC(=O)c2ccccc2)c1,/,7,-6,-5,1,/,
Clc1ccc2nc(-c3ccc4c(c3)OCO4)cn2c1,6,0,1,-5,20,/,
Cc1cccc(N=C2NC(=O)/C(=C/C=C/c3ccco3)S2)c1C,/,3,83*,-146,0,51*,
O=C(NC1CCN(Cc2ccccc2)CC1)c1ccccc1OCc1ccccc1,0,0,56*,-8,21,62*,
Cc1cc(C)c(-c2c(N)cc(Br)cc2Br)c(N)c1,3,0,57*,10,16,65*,
CC(C)CCn1c(=O)c2ccccc2c2ccccc2c1=O,/,3,64*,-10,13,71*,
O=C(C[C@@H]1CC[C@@H]2[C@H](COC[C@H](O)CN2CCC(F)(F)F)O1)NCC1CC1,-1,/,/,/,/,/,
COCCNc1nc(CSc2ccccc2)nc2sc(C)c(C)c12,/,0,46*,6,16,49,
COc1ccc(Oc2cn[nH]c2-c2ccc(O)cc2O)cc1,/,0,2,4,-1,/,
FC(F)(F)c1cnc2c(-c3ccc(Cl)cc3Cl)noc2c1,/,2,0,6,32*,/,
